CHO-K1 Ca antag – M1 antagonist counterscreen hit in parental CHO-K1 cells | ATP-induced calcium, Fluo-8 fluorescence | inhibition, % at 3 µM | hit rate 0.6% among 360,000;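 active = inhibition above a per-plate cutoff, the plate's mean sample inhibition plus 3 SD, cut at about 24% in these data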;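 also: 0% = DMSO plus EC80 ATP and 100% = DMSO alone without ATP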
M1 PAM parental – nonselective calcium activators in parental CHO-K1 cells, primary screen, counter-screen for M1 PAM project, cell-based, Fluo-8 calcium fluorescence, full deck, 1536-well; activation, % at 3 µM; hit rate 0.02% among 360,000; ATP EC20; 0% at ATP EC20, 100% at ATP max; AID 602247, 2012;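 active = activation above the run cutoff, the mean activation of all test compounds plus 3 SD, cut at about 40% in these data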;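 also: peak over basal fluorescence ratio in a 140 s read after ATP addition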
M1 antag – human M1 muscarinic receptor antagonists, primary screen, CHO-K1 cells, Fluo-8 calcium fluorescence, 1536-well | AID 588852, 2011 | CHO-K1 hM1, ACh EC80 antagonist | inhibition, % at 3 µM | Muscarinic acetylcholine receptor M1 (Homo sapiens), P11229 | hit rate 1.3% among 360,000;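 active = percent inhibition above its own plate's cutoff, namely the mean of that plate's compound wells plus 3 SD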;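 also: peak over basal fluorescence ratio during 140 s after agonist addition; 0% = ACh EC80 plus DMSO and 100% = DMSO alone without agonist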
Target sequence (P11229 whole entry, looked up): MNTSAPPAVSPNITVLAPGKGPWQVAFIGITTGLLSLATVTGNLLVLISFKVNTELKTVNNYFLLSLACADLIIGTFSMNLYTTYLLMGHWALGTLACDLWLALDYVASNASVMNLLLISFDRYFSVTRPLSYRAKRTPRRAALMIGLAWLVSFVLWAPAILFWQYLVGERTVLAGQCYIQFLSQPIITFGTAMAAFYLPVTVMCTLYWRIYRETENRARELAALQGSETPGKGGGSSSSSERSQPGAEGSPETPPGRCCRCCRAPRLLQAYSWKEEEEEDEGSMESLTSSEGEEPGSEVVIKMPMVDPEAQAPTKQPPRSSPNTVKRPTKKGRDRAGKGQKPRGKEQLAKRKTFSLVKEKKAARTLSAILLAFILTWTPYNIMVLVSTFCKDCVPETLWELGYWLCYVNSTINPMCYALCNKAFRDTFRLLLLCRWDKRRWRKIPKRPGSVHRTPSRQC
M1 ag parental – counter-screen for M1 agonists: effect in parental CHO-K1 cells; Fluo-8 calcium fluorescence; scaled to maximal ATP response, vehicle zero; activation, % at 3 µM; hit rate 0.48% among 360,000; in the data active = activation above about 15%;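 also: untransfected CHO-K1 host cells lacking M1 receptor as counterscreen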
M1 PAM – human M1 muscarinic receptor positive allosteric modulators, primary screen, CHO-K1 cells, Fluo-8 calcium fluorescence, 1536-well | activation, % at 3 µM | CHO-K1 hM1, ACh EC20; 0% = ACh EC20, 100% = maximal ACh | hit rate 0.088% among 360,000; in the data active = activation above about 19%, passing the limit was not always enough
CHRM1 agonist – human M1 muscarinic receptor agonists, primary screen, Fluo-8 calcium fluorescence, CHO-K1 cells, HTS | activation, % at 3 µM | Muscarinic acetylcholine receptor M1 (Homo sapiens), P11229 | CHO-K1 hM1, agonist mode; 0% DMSO, 100% acetylcholine EC100 | AID 588814, 2011 | hit rate 0.33% among 360,000;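 active = activation above the run's mean compound activation plus 3 SD, cut at about 16% in these data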;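 also: peak over basal fluorescence ratio within a 140 s kinetic read after compound addition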
* hit, by the source's call; . = not tested or not shown; ! = not active in a repeat. Rows were chosen to be rich in hits. Some 2.4% of all compounds tested hit in one or more screens of this group.

SMILES	CHO-K1 Ca antag	M1 PAM parental	M1 antag	M1 ag parental	M1 PAM	CHRM1 agonist
C[N+]12CCC(CC1)C(C(O)(c1ccccc1)c1cccs1)C2 (configuration not stated)	-13	25	99*	2	-23	-8
CNc1ccc2oc(C[C@H]3O[C@@]4(CC[C@H]3C)O[C@H]([C@H](C)C(=O)c3ccc[nH]3)[C@H](C)C[C@H]4C)nc2c1C(=O)O	49*	-5	94*	33*	-21	105*
Brc1ccc2[nH]cc(/C=N/N3CCCCC3)c2c1	1	8	7	1	-5	32*
Oc1ccc(Cl)cc1	1	9	-39	1	5	0
CCOC(=O)c1ccc(N=Cc2c(O)n(-c3ccc(OC)cc3)c(=S)[nH]c2=O)cc1	-4	9	34*	2	-30	-12
COc1cc(Br)cc(CN2CCN(C)CC2)c1O	-5	2	59*	0	-32	-15
CN(C)c1ccc(/C=C/c2cc[n+](C)c3ccccc23)cc1	-12	14	30*!	0	4	-5
COc1ccc(C(=O)Oc2cccc3cccnc23)cc1S(=O)(=O)N1CCOCC1	-10	9	-4	2	5	-4
CCCC(=O)OCC[N+](C)(C)C	-1	13	-12	0	-19	43*
CN(Cc1cccc(-c2ccncc2)c1)C(=O)Oc1ccccc1Cl	7	-17	.	13	.	.
COc1ccc([C@@H](O)[C@@H](N)c2ccccc2)cc1	-7	21	-9	3	8	-2
COc1cccc(-n2c(/C=C/c3ccc(O)c(O)c3)nc3ccccc3c2=O)c1	25*	-18	17	2	-11	-3
C[N+](C)(C)CCc1ccc(O)cc1	-2	15	-7	1	0	35*
Cc1[nH]c2ccc(OC(F)(F)F)cc2c1CCNCc1cccc([N+](=O)[O-])c1	21	-24	9	35*	-1	4
Cc1sc2ncnc(N3CCC(C(=O)Nc4ccc(C#N)c(Cl)c4)CC3)c2c1C	6	-7	23	2	-11	-6
Cc1ccc(C2CC3CCC(C2)N3Cc2ccccc2F)cc1 (configuration not stated)	5	-12	30	1	-22	-8
C[C@]12CCC3C(C1CCC2=O)[C@H](O)C[C@H]1C[C@@H](O)CC[C@]31C (some centres not stated)	-7	4	-8	0	2	0
CN1/C(=C\C=Nc2ccccc2)C(C)(C)c2ccccc21	4	-18	10	1	-5	-3
CS(=O)(=O)c1ccc(C2=C(CNC(=O)c3ccncc3)[C@H]3CC[C@@H](C2)N3CCOc2ccccc2)cc1	-9	-5	29*	0	-19	-11
Cc1ccc(/C=C2/C(=O)NC(=O)N(CC3CCCO3)C2=O)s1 (configuration not stated)	1	14	-3	19*	13	-7
O=C1C(Cc2cnc[nH]2)NC(=S)N1c1ccccc1 (configuration not stated)	-5	-8	2	0	0	-4
CCC1(CCO)C(=O)NC(=S)NC1=O	-11	6	-12	0	4	1
COC1=CC=C2[C@H]3Cc4ccc(OC)c5c4[C@@]2(CCN3C)[C@H]1O5	-12	-9	-8	1	1	-4
O=C(c1cc(F)ccc1F)C1CCCN(CCCc2ccccc2)C1 (configuration not stated)	4	-2	36*	0	-26	-9
O=C1CN=C(c2ccccc2)c2cc(Br)ccc2N1	3	-8	-16	0	9	0
SMILES	CHO-K1 Ca antag	M1 PAM parental	M1 antag	M1 ag parental	M1 PAM	CHRM1 agonist
CCOc1cccc(CNCCc2c(C)[nH]c3ccc(OC(F)(F)F)cc23)c1O	53*	-25	37*	37*	-11	10
CCCc1cc(=O)oc2cc(OCC(=O)N3CCN(Cc4ccc5c(c4)OCO5)CC3)ccc12	-13	17	-11	4	1	-3
Cc1c(CCN)ccc2c1[nH]c1ccccc12	2	0	-9	1	15	-2
CCC(=NCCCn1ccnc1)c1c(O)n(Cc2ccccc2)c(=O)[nH]c1=O	7	-2	5	0	-4	-6
C(=NN1CCCCCC1)c1c[nH]c2ccccc12	-12	6	18	1	-9	-3
O=C(c1cc(=O)[nH]c2ccc(Br)cc12)N1CCC2(CC1)OCCO2	26*	-6	-10	0	5	-2
O=P(Nc1ccccc1)(Oc1ccccc1)Oc1ccccc1	-3	13	37*	7	-17	-3
O=C(Nc1ccccc1)N1Cc2ccccc2-n2nncc2C1	-4	8	-12	0	13	0
Cc1ccc(OC(=O)N(C)C[C@H]2OCc3cnnn3CCCC(=O)N([C@@H](C)CO)C[C@H]2C)cc1	-7	1	-20	0	13	-5
COc1ccc(C)cc1NC(=O)N1CCC2(CC1)OCCO2	-7	22	-3	0	2	-7
CC(=O)N1N=C(c2cccnc2)OC1c1ccccc1Cl (configuration not stated)	-1	12	-3	16*	4	-3
CCc1nc(N2CCNCC2)c(C#N)c2c1CSC(C)(C)C2	7	-7	47*	0	-18	-6
CC(C)CC1C(C#N)=C(N)Oc2c1c(=O)oc1ccccc21 (configuration not stated)	-2	3	4	1	-2	-1
CN(Cc1cccc(-c2ccncc2)c1)C(=O)Oc1ccccc1Cc1ccccc1	24*	-8	.	12	.	.
CS(=O)(=O)c1ccc(C2=C(CNC(=O)c3ccc([N+](=O)[O-])cc3)[C@H]3CC[C@@H](C2)N3CCOc2ccccc2)cc1	-1	-10	23	0	-19	-11
O=C(c1cc2cc(Cl)ccc2[nH]1)N1CCC2(CC1)OCCO2	-7	2	-10	1	20	1
COC(=O)C1=C(c2cccc(OC)c2OC)C[C@@H]2CC[C@H]1N2C(=O)N1CCOCC1	0	0	7	-1	3	-3
